From PubChem BioAssay
Active and inactive are the calls of the source.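 The calls were made as follows, unless noted: active = visual image review flags a hit and inhibition of aggregation exceeds 20%; inconclusive = visual hit but inhibition at or below 20%; inactive = no hit on visual image review.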

Tests used:
[1] = inhibitors of TNFa-induced NFkB p65 translocation, primary screen, imaging, HUVEC, MLSMR starter and 10KST1 sets (AID 438;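 active = inhibition above 20% together with a positive visual image hit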;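 also: compound added about 3h40 before a 20 min TNFalpha stimulation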;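 as to inhibition: signal is the nuclear over cytoplasmic p65 intensity ratio per well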); conditions: HUVEC TNFa-induced p65 nuclear translocation; cell count: measured here: nuclei count (cytotoxicity indicator), at 2.08 µM; inhibition: at 2 µM, stronger effect = higher value, 0% TNFa-plus-vehicle, 100% no-TNFa wells
[2] = reduction of polyQ htt aggregates in cells – imaging, exon1htt(103Q)mCFP cells, high-content imaging, primary screen (AID 483); conditions: exon1htt(103Q)mCFP cell line, aggregate imaging, at 2 µM; inhibition of aggregation: stronger effect = higher value; nuclei count: measured here: cell count, toxicity;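 also: compound exposure lasted 3 days before fixation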;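 as to nuclei count: percent of the per-plate median nuclei count of sample wells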
[3] = endothelial E-selectin expression blockers – imaging, HUVEC, immunofluorescence, MLSMR starter and 10KST1 sets, primary screen (AID 487;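 active = visually confirmed hit in the image check and inhibition above 20%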;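 as to inhibition: signal is fraction of cell area covered by stained E-selectin grains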;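 as to nuclei count: 100% = median nuclei count of all wells on the same plate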); conditions: HUVEC TNFalpha-induced E-selectin immunofluorescence imaging, at 2 µM; inhibition: stronger effect = higher value; nuclei count: measured here: cell number, toxicity
[4] = molecular target: Voltage-gated potassium channel subunit beta-2 (Rattus norvegicus) (UniProt P62483); test: inhibitors of rat Kvbeta2 reductase activity – biochemical, NADPH fluorescence, primary screen (AID 622;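 active = fluorescence slope higher than the sample average by over 3 SD, cut at about -0.22 in these data, passing the limit was not always enough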;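 also: slope of raw intensity against log time taken from 70 to 1610 s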); conditions: recombinant KvBeta, 4-cyanobenzaldehyde reduction, at 10 µM, stronger effect = higher value
Chain of Voltage-gated potassium channel subunit beta-2 (Rattus norvegicus) (P62483 whole entry, looked up): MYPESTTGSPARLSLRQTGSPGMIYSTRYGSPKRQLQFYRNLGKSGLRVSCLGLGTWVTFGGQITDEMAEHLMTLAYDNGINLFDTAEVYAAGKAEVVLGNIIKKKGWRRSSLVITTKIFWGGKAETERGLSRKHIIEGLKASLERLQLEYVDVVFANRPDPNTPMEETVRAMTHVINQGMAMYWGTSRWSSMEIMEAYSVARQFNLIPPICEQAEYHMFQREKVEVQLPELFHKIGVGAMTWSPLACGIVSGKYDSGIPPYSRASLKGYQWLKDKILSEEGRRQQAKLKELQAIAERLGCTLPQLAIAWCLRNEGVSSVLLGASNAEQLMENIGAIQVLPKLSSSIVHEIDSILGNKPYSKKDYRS

[5] = molecular target: Voltage-gated potassium channel subunit beta-2 (Rattus norvegicus) (UniProt P62483); test: enhancers of rat Kvbeta2 NADPH turnover – biochemical, NADPH fluorescence, primary screen (AID 623;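 active = NADPH fluorescence slope more negative than the mean of all samples by about 3 SD, 99.7% confidence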;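 also: fluorescence intensity change per second fitted from 20 to 320 s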); conditions: Recombinant KvBeta, NADPH fluorescence decrease slope, 10 min; at 10 µM; stronger effect = lower value
[6] = molecular target: Alpha-2C adrenergic receptor (Homo sapiens) (UniProt P18825); test: compounds altering alpha2C-coupled GIRK flux – cell-based, HEK293 alpha2C/GIRK1/2, thallium flux, primary screen (AID 624;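 active = fluorescence slope after compound addition differing from the mean of all screened samples at 99.7% confidence, in either direction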;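 also: slope of fluorescence ratio to pre-addition baseline per second over 15 to 24 s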); conditions: thallium flux BTC fluorescence, at 10 µM, actives lie on both sides
Chain of Alpha-2C adrenergic receptor (Homo sapiens) (P18825 whole entry, looked up): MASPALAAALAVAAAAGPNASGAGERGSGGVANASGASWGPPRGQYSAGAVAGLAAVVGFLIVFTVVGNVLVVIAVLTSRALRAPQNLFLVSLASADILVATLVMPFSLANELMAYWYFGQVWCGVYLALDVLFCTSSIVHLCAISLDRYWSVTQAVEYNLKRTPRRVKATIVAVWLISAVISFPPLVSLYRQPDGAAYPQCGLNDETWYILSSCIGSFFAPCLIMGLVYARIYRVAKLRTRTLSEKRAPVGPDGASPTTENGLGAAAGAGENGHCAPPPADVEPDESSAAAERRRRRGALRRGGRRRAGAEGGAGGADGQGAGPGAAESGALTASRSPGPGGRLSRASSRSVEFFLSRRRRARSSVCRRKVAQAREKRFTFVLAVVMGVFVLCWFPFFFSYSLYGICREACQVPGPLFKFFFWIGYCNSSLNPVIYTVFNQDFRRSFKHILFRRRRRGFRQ

[7] = blockers of RIG-like receptor reporter activation – cell-based, Sendai virus stimulus, luciferase, 10K MLSCN set, TLR/RLR signaling modifier project, primary screen (AID 602276;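 active = inhibition at or above 50% at 10 µM; inactive = inhibition below 50%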;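 also: firefly luciferase from ISG56 promoter only with Renilla not read in this screen; 0% = Sendai virus plus DMSO and 100% = medium plus DMSO without virus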); conditions: HEK293 RL24 IRF3 luciferase reporter, at 10 µM, stronger effect = higher value
[8] = TLR3 IRF3 reporter activation blockers – cell-based, poly I:C stimulus, luciferase, 10K MLSCN set, primary screen (AID 602277;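 active = inhibition of the reporter signal at or above 50%; inactive = inhibition below 50%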); conditions: HEK293-TLR3 RL24 IRF3 luciferase reporter, at 10 µM, stronger effect = higher value

Structure (SMILES)	cell count [1]	inhibition [1]	inhibition of aggregation [2]	nuclei count [2] [%]	inhibition [3]	nuclei count [3] [%]	fluorescence slope [4]	NADPH fluorescence slope [5]	slope [6]	inhibition [7]	inhibition [8]
Cc1ccc(CCP(=O)(O)CN2CCOCC2)cn1	380	5.9% (inactive)	-2.2% (inactive)	100	4.3% (inactive)	95.2	-0.437 (inactive)	3.3e-05 (inactive)	0.00662 (inactive)	-1.89% (inactive)	33.2% (inactive)
Cc1ccc(Nc2cc(C)nc3ncnn23)c(Cl)c1	551	7.9% (inactive)	-2.9% (inactive)	69.8	-65.9% (inactive)	104	-0.491 (inactive)	4.8e-06 (inactive)	0.00625 (inactive)	6.25% (inactive)	18.4% (inactive)
COc1ccc(NC(=O)C2Cc3ccccc3C(=O)O2)cc1 (stereo not drawn)	642	0.3% (inactive)	15.6% (inactive)	105	-19.3% (inactive)	120	-0.427 (inactive)	-6e-05 (inactive)	0.00562 (inactive)	-11.7% (inactive)	-23.5% (inactive)
Cc1nc(SCc2ccc(Br)cc2)[nH]c(=O)c1C	755	0.8% (inactive)	-11.8% (inactive)	76.4	-44.8% (inactive)	117	-0.452 (inactive)	-2.5e-05 (inactive)	0.00691 (inactive)	3.06% (inactive)	29.5% (inactive)
COc1ccc(NC(=O)c2oc3ccccc3c2NC(=O)c2ccco2)cc1	317	-4.8% (inactive)	23.6% (inactive)	95.9	-4.1% (inactive)	95.1	-0.411 (inactive)	2.7e-05 (inactive)	0.00551 (inactive)	-10.3% (inactive)	-48.1% (inactive)
COC(=O)Cn1c(CCS(=O)(=O)c2ccc(C)cc2)nc2ccccc21	503	-41.8% (inactive)	6.7% (inactive)	57.3	-69.5% (inactive)	105	-0.498 (inactive)	-2.9e-05 (inactive)	0.00565 (inactive)	17.1% (inactive)	28.4% (inactive)
Cc1ccnc(NS(=O)(=O)c2ccc(NC(=O)Cc3cccs3)cc2)n1	301	6.3% (inactive)	0.7% (inactive)	67	-83.5% (inactive)	104	-0.408 (inactive)	6.5e-05 (inactive)	0.00546 (inactive)	-4.32% (inactive)	-12.1% (inactive)
CCOC(=O)N1CCC(NC(=O)C2CCC(Cn3c(=O)[nH]c4ccccc4c3=O)CC2)CC1 (stereo not drawn)	609	-0.3% (inactive)	-10.3% (inactive)	105	-89.5% (inactive)	101	-0.546 (inactive)	3.1e-05 (inactive)	0.00617 (inactive)	6.35% (inactive)	20.6% (inactive)
CC(C)Cc1n[nH]c(=O)[nH]1	742	-25.9% (inactive)	-10.2% (inactive)	113	-36.3% (inactive)	120	-0.543 (inactive)	-3.9e-05 (inactive)	0.00544 (inactive)	-8.4% (inactive)	1.42% (inactive)
Cc1cccc(OCc2nc(C#N)c(NCCN(C)C)o2)c1	628	-2.9% (inactive)	-1.8% (inactive)	102	-27.6% (inactive)	105	-0.514 (inactive)	-3.5e-05 (inactive)	0.00503 (inactive)	9.05% (inactive)	28.8% (inactive)
CCc1cccc(NC(=O)CN(C)S(=O)(=O)c2cccc3nsnc23)c1	337	-6.3% (inactive)	7.8% (inactive)	94	-68.8% (inactive)	120	-0.35 (inactive)	-6.7e-05 (inactive)	0.0056 (inactive)	10.2% (inactive)	8.03% (inactive)
CCOC(OCC)P(=O)(C(C)C)C(C)C	491	6% (inactive)	-0.1% (inactive)	93.4	-53.6% (inactive)	134	-0.443 (inactive)	4e-05 (inactive)	0.00549 (inactive)	17.5% (inactive)	17.3% (inactive)
CCOc1ccc(S(=O)(=O)Nc2ccc(Cl)cn2)c(C)c1C	536	-35.7% (inactive)	20.2% (inactive)	87.4	-43.3% (inactive)	101	-0.475 (inactive)	-3e-05 (inactive)	0.00637 (inactive)	4.93% (inactive)	26.8% (inactive)
